RE007 growth inh: less growth of the S. pombe RE007 Vpr strain; S. pombe RE007 Vpr strain, BacTiter-Glo ATP luminescence, 24 h; Potency, µM (doses to about 92.2 µM), usual class: inhibitors; hit rate 0.21% among 360,000; AID 651644; active = well fitted falling curve with a large enough effect; inconclusive = small, poorly fitted or top-dose-only effect; inactive = no such curve, though single readings can be large or run the other way; note: nearly all actives have a fitted effect of over 50% in size
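Fission yeast strain RE007, carrying one chromosomally integrated HIV-1 vpr copy, was seeded at OD 0.01 in PMG+AL medium with 23 nL pinned compound. After 24 h at 30 °C and 99% humidity, viability was read by BacTiter-Glo luminescence.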
Shiga toxin inh: inhibitors of Shiga toxin in Vero cells | AID 2315 | inhibition, % at 38.7 µM | Vero cells, Shiga toxin protein synthesis inhibition reporter | hit rate 9.2% among 290,000; in the data active = inhibition mostly above about 28%, no sharp cut-off; inactive = mostly below about 43%
LmPK inh: inhibitors of Leishmania mexicana pyruvate kinase | Q27686 | purified LmPK, Kinase-Glo ATP luminescence, 1 h | Potency, µM (titrated, usually from 57.5 µM), actives largely listed as inhibitors | hit rate 0.37% among 290,000 | AID 1721
Target sequence (Q27686 whole entry, looked up): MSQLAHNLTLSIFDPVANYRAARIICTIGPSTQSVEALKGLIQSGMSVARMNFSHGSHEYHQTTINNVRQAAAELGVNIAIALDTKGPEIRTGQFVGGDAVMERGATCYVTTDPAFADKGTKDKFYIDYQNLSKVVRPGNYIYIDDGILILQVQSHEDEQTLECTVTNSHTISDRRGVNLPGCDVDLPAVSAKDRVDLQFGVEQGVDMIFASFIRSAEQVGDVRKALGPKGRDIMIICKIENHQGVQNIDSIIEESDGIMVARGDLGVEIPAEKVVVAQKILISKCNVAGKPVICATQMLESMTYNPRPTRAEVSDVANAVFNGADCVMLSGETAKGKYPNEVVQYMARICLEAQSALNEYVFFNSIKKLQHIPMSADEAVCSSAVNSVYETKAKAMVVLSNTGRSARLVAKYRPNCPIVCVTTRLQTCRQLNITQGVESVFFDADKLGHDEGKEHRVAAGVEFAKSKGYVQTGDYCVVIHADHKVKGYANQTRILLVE
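Pyruvate kinase activity monitored as ATP production (luciferase luminescence). Conditions: 0.1 nM enzyme, 0.5 mM PEP, 0.1 mM ADP, 1 h, RT; normalized against uninhibited and no-enzyme wells.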
Giardia FBPA inh: inhibitors of Giardia lamblia fructose-1,6-bisphosphate aldolase. Potency, µM (highest dose often 59.6 µM), most hits filed as inhibitors. hit rate 0.71% among 290,000. purified Giardia FBPA. A8B2U2. AID 2451; note: nearly all actives have a fitted effect of over 55% in size
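Giardia FBPA (40 nM reagent) was preincubated 10 min at RT with compound (up to 57.5 uM final), then substrate plus GAPDH/TPI/NAD/arsenate coupling system with diaphorase/resazurin was added; resorufin fluorescence (525/598 nm) was read after 20 min.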
Cycloheximide cs: affects cycloheximide protein synthesis inhibition readout, counter-screen; cell reporter, cycloheximide protein synthesis inhibition counterscreen; max response, %; hit rate 12% among 300,000; in the data active = max response mostly above about 13%, no sharp cut-off; inactive = mostly below about 14%; note: read at 38.3 µM for the half of the compounds with a filed dose
Tb PYK inh: inhibitors of Trypanosoma brucei pyruvate kinase; Potency, µM (titrated, usually from 76.8 µM), most hits filed as inhibitors; TbPYK enzyme, Kinase-Glo Plus ATP luminescence, 45 min; Q57TT1; hit rate 0.12% among 410,000; note: nearly all actives have a fitted effect of over 50% in size
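Activity of T. brucei pyruvate kinase was followed by Kinase-Glo Plus luminescence after the enzyme reacted 45 min at room temperature with 130 uM ADP (final) and substrate. Test compounds were added before ADP at multiple concentrations.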
Hits are given with their value; [ ] = remark or other dose. This is one part of a sample in which hits are shown more often than they occur. Unless noted, calls come from the whole dose curve; as a rule, active = well fitted curve in the direction sought with a large enough effect; inconclusive = small, poorly fitted or top-dose-only effect, or another doubt; inactive = no such curve, though single readings can be large; an effect the other way counts as inactive or inconclusive.

`O=C(CS(=O)CC(=O)NC12CC3CC(CC(C3)C1)C2)Nc1ccc(F)cc1` (configuration not stated) gave RE007 growth inh inactive, Shiga toxin inh inactive, LmPK inh inactive, Cycloheximide cs inactive and Tb PYK inh inactive.
O=C(NCCc1c[nH]c2ccccc12)c1c(Cl)nc2sccn12 was read as RE007 growth inh inactive, Shiga toxin inh inactive, LmPK inh inactive, Giardia FBPA inh inactive, Cycloheximide cs 23 and Tb PYK inh inactive.
Screening CCOC(=O)CCc1c(C)nc2cc(-c3ccc(Cl)cc3)[nH]n2c1=O returned RE007 growth inh inactive, Shiga toxin inh inactive, LmPK inh inactive, Giardia FBPA inh inactive, Cycloheximide cs inactive and Tb PYK inh inactive.
`Cc1ccc(NC(=O)/C=C/C(=O)O)c(NC(=O)c2ccccc2)c1` gave RE007 growth inh inactive, Shiga toxin inh inactive, LmPK inh inactive, Giardia FBPA inh inactive, Cycloheximide cs inactive and Tb PYK inh inactive.
For O=C(Nc1ccccc1)C1COc2ccccc2O1 (configuration not stated) the results were RE007 growth inh inactive, Shiga toxin inh 57, LmPK inh inactive, Giardia FBPA inh inactive, Cycloheximide cs 22 and Tb PYK inh inactive.
S=C(N/N=C/c1ccc2ncccc2c1)Nc1cccnc1 was read as RE007 growth inh inactive, Shiga toxin inh inactive, LmPK inh inactive, Giardia FBPA inh inactive, Cycloheximide cs 23 and Tb PYK inh inactive.
CC(=O)Nc1cccc(-c2nc3ccc(NC(C)=O)cc3[nH]2)c1 was read as RE007 growth inh inactive, Shiga toxin inh inactive, LmPK inh inactive, Giardia FBPA inh inactive, Cycloheximide cs inactive and Tb PYK inh inactive.
Screening COC(=O)CCC(C)C1CCC2C3C(O)C[C@@H]4CC(O)CC[C@@]4(C)C3CC(O)[C@]12C (some centres not stated) returned Giardia FBPA inh inactive.
`O=C(CN1CCN(C(=O)N2CCOCC2)CC1)Nc1cc(Cl)ccc1Cl` gave RE007 growth inh inactive, Shiga toxin inh inactive, LmPK inh inactive, Giardia FBPA inh inactive, Cycloheximide cs inactive and Tb PYK inh inactive.
`CC1=CC(=C2C(=O)c3ccccc3C2=O)C=C(C)N1Cc1ccco1` gave RE007 growth inh inactive, Shiga toxin inh 65.7, LmPK inh inactive, Giardia FBPA inh inactive, Cycloheximide cs 37.0 and Tb PYK inh inactive.
`CCOC(=O)c1cnc2cc3c(cn2c1=O)CCCC3` gave RE007 growth inh inactive, Shiga toxin inh 55.2, LmPK inh inactive, Giardia FBPA inh inactive, Cycloheximide cs 28.4 and Tb PYK inh inactive.
Screening CN(C)c1ccc(N=Cc2nc(-c3ccccc3)oc2O)cc1 returned RE007 growth inh inconclusive, Shiga toxin inh inactive, LmPK inh inactive, Giardia FBPA inh inactive, Cycloheximide cs inactive and Tb PYK inh inactive.
CC1CCc2nc3sc4c(c3c(N)c2C1)CCCC4 (configuration not stated) was read as RE007 growth inh inactive, Shiga toxin inh 56, LmPK inh inactive, Giardia FBPA inh inactive, Cycloheximide cs 33 and Tb PYK inh inactive.
Cc1ccc(CNc2nc(Cl)c(C#N)s2)cc1 was read as RE007 growth inh inactive, Shiga toxin inh 62, LmPK inh inactive, Giardia FBPA inh inactive, Cycloheximide cs 28 and Tb PYK inh inactive.
Screening COc1ccc(C2=NOC(C(=O)NCc3cccs3)C2)cc1 (configuration not stated) returned RE007 growth inh inactive, Shiga toxin inh inactive, LmPK inh inactive, Giardia FBPA inh inactive, Cycloheximide cs 18.0 and Tb PYK inh inactive.
Screening CCOc1ccc(S(=O)(=O)Nc2nc3ccccc3nc2Nc2ccc(OC)cc2)cc1 returned Tb PYK inh inactive.
For Cc1cc(/C=C2/C(=N)N3C(c4ccccc4)=CSC3=NC2=O)c(C)n1-c1ccccc1 the results were RE007 growth inh inactive, Shiga toxin inh inactive, LmPK inh inactive, Giardia FBPA inh inactive, Cycloheximide cs 19.9 and Tb PYK inh inactive.
Screening COc1ccc2oc(-c3ccc(O)cc3)cc(=O)c2c1 returned Giardia FBPA inh inactive.
O=c1[nH]c2ccccc2c(O)c1-[n+]1ccccc1 was read as RE007 growth inh inactive, Shiga toxin inh inactive, LmPK inh inactive, Giardia FBPA inh inactive, Cycloheximide cs inactive and Tb PYK inh inactive.
`O=C(Nc1ccc(S(=O)(=O)NCc2ccco2)cc1)c1ccc(F)cc1` gave RE007 growth inh inactive, Shiga toxin inh 46, LmPK inh inactive, Giardia FBPA inh inactive, Cycloheximide cs 28 and Tb PYK inh inactive.
COc1cccc(/C=C2\C(=O)C(=O)c3ccccc32)c1 was read as RE007 growth inh inactive, Shiga toxin inh inactive, LmPK inh inactive, Giardia FBPA inh inactive, Cycloheximide cs 21 and Tb PYK inh inconclusive.
For Cc1ccccc1NC(=O)COC(=O)c1cc[n+]([O-])cc1 the results were RE007 growth inh inactive and Tb PYK inh inactive.
`CC1CCCN(c2ccc(C(=O)NCc3ccccc3)cn2)C1` (configuration not stated) gave RE007 growth inh inactive, Shiga toxin inh 104, LmPK inh inactive, Giardia FBPA inh inactive, Cycloheximide cs 31 and Tb PYK inh inactive.
Screening O=S1(=O)CC(O)C(O)CS1 (configuration not stated) returned RE007 growth inh inactive and Tb PYK inh inactive.
Screening O=C(CN1CCCCC1)N/N=C/c1ccccc1Br returned RE007 growth inh inactive, Shiga toxin inh inactive, LmPK inh inactive, Giardia FBPA inh inactive, Cycloheximide cs 9.1 and Tb PYK inh inactive.
Screening Cc1ccc2nc(N3CCN(C)CC3)c(C#N)cc2c1 returned RE007 growth inh inactive, Shiga toxin inh inactive, LmPK inh inactive, Giardia FBPA inh inactive, Cycloheximide cs 33.0 and Tb PYK inh inactive.
COc1ccc(NC(=O)CSc2nccn2Cc2ccco2)cc1 was read as RE007 growth inh inactive, Shiga toxin inh 124, LmPK inh inactive, Cycloheximide cs 56 and Tb PYK inh inactive.
`Cc1cc(N2CCOCC2)nc(SCC(=O)c2ccccc2)n1` gave RE007 growth inh inactive, Shiga toxin inh 95.8, LmPK inh inactive, Giardia FBPA inh inactive, Cycloheximide cs 50.9 and Tb PYK inh inactive.
For COc1ccccc1-n1nnnc1SCC(=O)N(C)C1CCS(=O)(=O)C1 (configuration not stated) the results were RE007 growth inh inactive and Tb PYK inh inactive.
COC1(OC)N=C(N)C2(C#N)C(c3ccc(F)cc3)C12C#N (configuration not stated) was read as RE007 growth inh inactive, Shiga toxin inh inactive, LmPK inh inactive, Giardia FBPA inh inconclusive, Cycloheximide cs inactive and Tb PYK inh inactive.
For CNc1nc(-c2ccc3c(c2)CCN3C(=O)c2ccccc2F)c(C)s1 the results were RE007 growth inh inactive, Shiga toxin inh 61.1, LmPK inh inactive, Giardia FBPA inh inactive, Cycloheximide cs 17.5 and Tb PYK inh inconclusive.
For COC(=O)[C@@]1(Sc2ccc(C)cc2)CC(=O)N[C@@H]1c1ccc(Br)cc1 the results were RE007 growth inh inactive and Tb PYK inh inactive.
O=C(c1ccc2oc(CCCc3ccccc3)nc2c1)N1CCCC(CCCO)C1 (configuration not stated) was read as RE007 growth inh inactive, Shiga toxin inh 47, LmPK inh inactive, Cycloheximide cs 30 and Tb PYK inh inactive.

Bioassay records as filed in PubChem BioAssay.
